Assay outcomes from PubChem.
Hits are enriched below; roughly 10% of the tested compounds scored in any of these assays.
BAZ2B block – inhibitors of human BAZ2B bromodomain; Q9UIF8; AlphaScreen BAZ2B-H3K14Ac peptide displacement; Potency, µM (highest dose often 114 µM), for inactives: at the highest dose activity change, negative = inhibition, usual class: inhibitors; 360,000 compounds, 4.4% hits; further: on the % scale 0 is the no-effect control and ±100 the full control effect; nearly all actives have a fitted effect of over 60% in size
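AlphaScreen luminescence quantifies BAZ2B engagement of H3K14Ac peptide; the protein and biotinylated peptide are both at 50 nM final, buffer PBS pH 7.4 with 0.01% Tween-20, all steps at room temperature.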
HP1b binding inh – inhibitors of HP1-beta chromodomain binding to methylated histone tails; 390,000 compounds, 0.56% hits; AlphaScreen HP1-beta / biotin-H3K9me3 peptide binding; P83916; Potency, µM (highest dose often 114 µM), for the others: top-dose activity change, negative = inhibition, hits mostly inhibitors; AID 540317; further: nearly all actives have a fitted effect of over 70% in size
Target sequence (P83916 whole entry, looked up): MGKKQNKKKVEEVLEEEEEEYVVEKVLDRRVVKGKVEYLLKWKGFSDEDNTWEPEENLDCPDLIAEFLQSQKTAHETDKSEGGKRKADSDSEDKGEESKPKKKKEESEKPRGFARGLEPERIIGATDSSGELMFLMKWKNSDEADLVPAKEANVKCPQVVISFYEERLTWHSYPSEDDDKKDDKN
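Compound inhibition of the preformed complex between 50 nM HP1-beta and 50 nM biotinylated H3K9me3 peptide was read by AlphaScreen. Buffer was PBS pH 7.4 with 0.01% Tween-20. Incubations ran 30 min at room temperature, with 10 ug/mL donor/acceptor beads.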
G9a block – inhibitors of human histone lysine methyltransferase G9a; G9a H3K9 monomethylation, AlphaScreen, 2 h; Potency, µM (top dose mostly 102 µM), inactives show at the highest dose activity, negative = inhibition, hits mostly inhibitors; 350,000 compounds, 8.8% hits; AID 504332; further: on the % scale 0 is the no-effect control and ±100 the full control effect; nearly all actives have a fitted effect of over 75% in size
Target sequence (Q96KQ7 913-1193 limits assumed): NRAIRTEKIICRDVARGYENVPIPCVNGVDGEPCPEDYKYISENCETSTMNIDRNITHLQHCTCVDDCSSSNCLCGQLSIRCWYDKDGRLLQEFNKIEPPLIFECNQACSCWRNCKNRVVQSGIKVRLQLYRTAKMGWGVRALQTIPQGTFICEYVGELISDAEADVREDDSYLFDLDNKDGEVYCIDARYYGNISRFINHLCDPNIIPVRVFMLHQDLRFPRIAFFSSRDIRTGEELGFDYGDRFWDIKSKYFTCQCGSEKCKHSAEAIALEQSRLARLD
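Using a bead-based AlphaScreen, monomethylated H3K9 product from 2 h room-temperature reactions (G9a 20 nM, peptide 500 nM, SAM 20 uM) was detected with 0.5 ug/mL rabbit anti-H3K9me1 antibody.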
GLS inh – glutaminase GLS (human) inhibition | O94925 | GLS enzymatic activity, qHTS titration | Potency, µM (doses to about 45.5 µM), inactives show at the highest dose activity change, negative = inhibition, actives largely listed as inhibitors | 410,000 compounds, 0.21% hits; further: on the % scale 0 is the no-effect control and ±100 the full control effect
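Glutamate formation by hKGA was monitored fluorometrically using coupled glutamate oxidase, HRP and Amplex Red. Substrate was added as 1 mM L-glutamine solution; incubation was 30 min at RT after an initial read.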
JMJD2A Tudor inh – inhibitors of human JMJD2A Tudor domain | AlphaScreen JMJD2A-Tudor / H3K4me3 peptide binding | Potency, µM (highest dose often 114 µM), inactives show at the highest dose activity change, negative = inhibition, actives largely listed as inhibitors | 390,000 compounds, 4.4% hits | AID 504339; further: on the % scale 0 is the no-effect control and ±100 the full control effect; nearly all actives have a fitted effect of over 50% in size
The depositor's hits bear a star; [ ] = another dose, or the depositor's remark. The call rests on the fitted dose curve; in most records, active means well fitted curve in the direction sought with a large enough effect; inconclusive means small, poorly fitted or top-dose-only effect, or another doubt; inactive means no such curve, though single readings can be large; an effect the other way counts as inactive or inconclusive. Potency means the concentration at half of the fitted maximal effect.

Results for O=C(CSc1nncn1-c1ccccc1F)NC1CC1 ?
HP1b binding inh: 13.6%[57 µM]; GLS inh: 3.5%; JMJD2A Tudor inh: -12.4%

How did COc1ccc(N2CCN(C(=O)COC(=O)CCS(=O)(=O)c3ccc(C)cc3)CC2)cc1 do in these assays?
BAZ2B block: -17.4%; HP1b binding inh: -10.3%; G9a block: 39.8µM*; GLS inh: 32.9%; JMJD2A Tudor inh: -10.3%

How did O=C(CN1CCN(C(=O)c2ccc(-c3nc4ccccc4s3)o2)CC1)Nc1ccc(F)cc1 do in these assays?
BAZ2B block: -3.2%; HP1b binding inh: 21.7%; G9a block: -12.1%[59 µM]; GLS inh: -5.8%; JMJD2A Tudor inh: -32.2%

How did CCCCC#Cc1nc(N)c2ncn([C@@H]3O[C@H](C(=O)NCC)[C@@H](O)[C@H]3O)c2n1 do in these assays?
G9a block: 35.1%[12.7 µM]

What do the screens show for `NC(=O)CC1NC(=O)c2cc([N+](=O)[O-])cc(I)c2OCCC(C(N)=O)NC(=O)[C@@H]2CCCN2C1=O` (some centres undefined)?
BAZ2B block: -8.6%; HP1b binding inh: 42.1%; G9a block: 79.4µM*; GLS inh: 6.3%; JMJD2A Tudor inh: -16.9%

Results for O=C(c1ccc2c(c1)N(Cc1ccccc1)C(=O)c1ccccc1S2(=O)=O)N1CCN(c2ccccc2)CC1 ?
BAZ2B block: inconclusive; HP1b binding inh: 18.1%; G9a block: -39.0%[59 µM]; GLS inh: -4.4%; JMJD2A Tudor inh: -25.9%

How did COc1cc(CN2C[C@@H](CO)O[C@@H](n3cnc4c(NCC(C)C)ncnc43)C2)cc(OC)c1OC do in these assays?
GLS inh: 0.7%

Results for CCOc1cc(CNc2ccc3c(c2)OCCO3)cc(Br)c1OCC(N)=O ?
BAZ2B block: 44.7µM*; HP1b binding inh: -38.6%; G9a block: 12.6µM*; GLS inh: -1.1%; JMJD2A Tudor inh: 50.1µM*

How did CC1=CC2=NC(=O)/C(=C\c3ccc(-c4cccc(Cl)c4)o3)C(=N)N2O1 do in these assays?
BAZ2B block: 3.1%; HP1b binding inh: 22.3%; G9a block: 0.8%[59 µM]; GLS inh: -3.3%; JMJD2A Tudor inh: -1.4%

What do the screens show for `COc1ccc(NC(=O)C2(C)CCN2CCOc2ccccc2)cc1OC` (centres undefined)?
GLS inh: -5.9%

How did COc1ccc(N2CCN(CCC3Oc4cc([N+](=O)[O-])ccc4NC3=O)CC2)cc1 (centres undefined) do in these assays?
BAZ2B block: 28.2µM*; HP1b binding inh: inconclusive; G9a block: 17.8µM*; GLS inh: 29.0%; JMJD2A Tudor inh: inconclusive

What do the screens show for `Cc1cc(NC(=O)c2ccccc2)ncc1NC(=O)c1ccco1`?
BAZ2B block: -12.5%; HP1b binding inh: 18.0%; G9a block: 25.1µM*; GLS inh: -8.0%; JMJD2A Tudor inh: -11.3%

How did Cc1cc(-n2c(C)cc(C(=O)CCl)c2C)no1 do in these assays?
HP1b binding inh: 41.8%; G9a block: 50.1µM*; GLS inh: -8.5%; JMJD2A Tudor inh: -22.1%

Results for CN(C(=O)c1ccc(N2CCOCC2)c([N+](=O)[O-])c1)C1CCCCC1 ?
BAZ2B block: -7.8%; HP1b binding inh: 23.9%; G9a block: 19.2%; GLS inh: -6.6%; JMJD2A Tudor inh: -9.0%

How did O=C(CCN1C(=O)/C(=C/c2ccc(F)cc2)SC1=S)NCCCn1ccnc1 do in these assays?
BAZ2B block: inconclusive; HP1b binding inh: 35.2%; G9a block: 50.1µM*; GLS inh: -2.8%; JMJD2A Tudor inh: -14.0%

How did CC(=O)Nc1nonc1-c1nnc(SCc2ccccc2C)n1C do in these assays?
BAZ2B block: -12.1%; HP1b binding inh: 26.5%; G9a block: -2.1%[59 µM]; GLS inh: 8.6%; JMJD2A Tudor inh: -7.6%

How did S=c1[nH]c2cnccc2n1Cc1ccccc1 do in these assays?
BAZ2B block: -17.6%; HP1b binding inh: 11.1%; G9a block: 7.08µM*; GLS inh: -1.1%; JMJD2A Tudor inh: 17.8µM*

What do the screens show for `O=C(CN1C(=O)/C(=C/c2ccccc2Cl)SC1=S)NC1C=CS(=O)(=O)C1` (centres undefined)?
BAZ2B block: -32.1%; HP1b binding inh: 26.3%; G9a block: -0.6%; GLS inh: -2.5%; JMJD2A Tudor inh: -11.7%

Results for CC(C)(C)[C@H](NC(=O)c1ccc(N)c(Cl)c1)C(=O)N1CCC[C@H]1C(=O)N[C@H](C#N)CC(=O)O ?
GLS inh: -2.9%
